High-throughput results: PubChem, National Center for Advancing Translational Sciences (NCATS)
HT1080NT lethal – qHTS for induction of synthetic lethality in tumor cells producing 2HG: qHTS for the HT-1080-NT fibrosarcoma cell line. HT-1080-NT fibrosarcoma viability, CellTiter-Glo ATP luminescence, 48 h. Potency, µM (highest dose often 46.1 µM), for the others: at the highest dose activity, negative = less viability, actives largely listed as cytotoxic. actives 1.6% (n = 360,000);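 also: NT is the 2HG producing partner of a matched IDH1 knockdown line; 0% = DMSO-treated cells and -100% = media-only wells without cells; nearly all actives have a fitted effect of over 55% in size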
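Fibrosarcoma NT cells, 750 per well in 5% FBS RPMI, were exposed to compound for 48 hours. Viability: CellTiter-Glo luminescence.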
TDP1 cell noCPT – qHTS for Inhibitors of human tyrosyl-DNA phosphodiesterase 1 (TDP1): qHTS in cells in absence of CPT; DT40 Tdp1-/- hTDP1 cells, no CPT, ATP luminescence, 48 h; Potency, µM (doses to about 46.2 µM), for the others: top-dose activity change, negative = growth inhibition, hits mostly inhibitors; actives 15% (n = 420,000); AID 686978, 2013; also: nearly all actives have a fitted effect of over 55% in size
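Seeded 400 DT40-hTDP1 cells/well (vehicle DMSO, no 20 nM CPT); pinned compounds; ≥48 hr at 37 °C; CellTiter-Glo luminescence as viability measure.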
HT1080 IDH1KD tx – qHTS for induction of synthetic lethality in tumor cells producing 2HG: qHTS for the HT-1080-IDH1KD cell line; HT-1080 IDH1 knockdown viability, ATP luminescence, 48 h; actives 2% (n = 360,000); Potency, µM (highest dose often 46.1 µM), for the others: at the highest dose activity, negative = toxicity, most hits filed as cytotoxic; AID 686971, 2013;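 also: 0% = DMSO wells and -100% = cell-free medium wells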
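Cytotoxicity counter-line: IDH1KD HT-1080, 48 h, CellTiter-Glo. Curves classed by r2, magnitude and activity.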
KB-V1 cytotox – qHTS assay for MDR1-selective chemotherapeutics: Primary screen using the drug-selected MDR subline cells KB-V1 | KB-V1 MDR cells viability, CellTiter-Glo, 72 h | Potency, µM (series often up to 46.1 µM), actives largely listed as cytotoxic | actives 3.4% (n = 400,000); also: nearly all actives have a fitted effect of over 60% in size
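Drug-selected KB-V1 cells, grown in DMEM lacking phenol red with 10% FBS, receive compound titrations; after three days at 37 degrees C, surviving cell ATP is quantified by CellTiter-Glo luminescence and responses normalized and curve-fitted.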
TDP1 cell CPT – qHTS for Inhibitors of human tyrosyl-DNA phosphodiesterase 1 (TDP1): qHTS in cells in presence of CPT | AID 686979, 2013 | Potency, µM (doses to about 46.2 µM), inactives show top-dose activity change, negative = growth inhibition, usual class: inhibitors | chicken DT40 Tdp1-/-;hTDP1 cells + 20 nM CPT, ATP luminescence, 48 h | actives 12% (n = 420,000); also: nearly all actives have a fitted effect of over 55% in size
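Chicken DT40 Tdp1-/- cells complemented with human TDP1, 400 cells/well, exposed to compounds plus 20 nM camptothecin for at least 48 h at 37 C; viability read as ATP content by CellTiter-Glo luminescence.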
KB-3-1 tox – qHTS assay for MDR1-selective chemotherapeutics: Primary screen using the parental adenocarcinoma cell KB-3-1; KB-3-1 viability, CellTiter-Glo ATP luminescence, 72 h; Potency, µM (doses to about 46.1 µM), hits mostly cytotoxic; actives 1.4% (n = 400,000); AID 1347075, 2019; also: nearly all actives have a fitted effect of over 60% in size
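KB-3-1 parental drug-naive adenocarcinoma cells in DMEM/10% FBS, incubated 72 h at 37 C with pin-transferred compounds across a concentration series. Viability by CellTiter-Glo luminescence; concentration-response curves fitted after normalization.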
Active calls of the source: *; i = inactive; ? = inconclusive; . = no result shown; [ ] = another dose, or the depositor's remark. Hits are enriched below; roughly 19% of the tested compounds scored in any of these assays. Calls follow the shape of the dose curve; as a rule, active = well fitted curve in the direction sought with a large enough effect; inconclusive = small, poorly fitted or top-dose-only effect, or another doubt; inactive = no such curve, though single readings can be large; an effect the other way counts as inactive or inconclusive. Unless noted, % is scaled to controls: 0 for no effect and ±100 for the full control effect; potency is read from the fitted curve at half-maximal effect.

SMILES | HT1080NT lethal | TDP1 cell noCPT | HT1080 IDH1KD tx | KB-V1 cytotox | TDP1 cell CPT | KB-3-1 tox
O=C(Nc1cccc2c1CCCC2)c1cc(C2CCCCN2C(=O)CCCc2ccccc2)on1 (stereo not given) | 0% | ? | -3% | i | 16µM* | i
CC/C(=C/c1ccccc1)c1cc(Oc2ccccc2)cc2oc3ccccc3c12 | . | -17% | . | i | -10% | i
COc1cc(-c2noc(-c3ccc(NCc4cccnc4)c([N+](=O)[O-])c3)n2)cc(OC)c1OC | . | 6.5µM* | . | 26µM* | 7.3µM* | i
COc1ccc(OC)c(C(=O)NC(CC(N)=O)c2ccc(NC(C)C)c([N+](=O)[O-])c2)c1 (stereo not given) | 8% | -15% | 5% | i | -27% | i
CCOC(=O)c1c(C)oc2nc(C)nc(Nc3cc(C)cc(C)c3)c12 | . | 0% | . | i | 5% | i
CCOC(=O)CC1(NC(=O)C2CCC(=O)N(Cc3ccccc3OC)C2)CCCCC1 (stereo not given) | -1% | -1% | 7% | i | -1% | i
CC(C)c1ccc(/C=c2\sc3nc(-c4ccncc4)nn3c2=O)cc1 | 7% | 12µM* | 11% | i | ? | i
O=C(O)c1ccc(N/N=C2/CCCc3ccccc32)cc1 | -9% | 5% | -1% | i | -12% | i
O=C(CSc1ccc(Cl)cc1)Nn1cnnc1 | 0% | ? | -4% | i | 18µM* | i
CCNc1c(NC(=O)C2CCC(C)CC2)c(=O)oc2ccccc12 (stereo not given) | -1% | ? | -3% | i | ? | i
O=C(C1CCCN(S(=O)(=O)c2cnc[nH]2)C1)N1CC(=O)N(CCc2ccccc2)C(=O)C1 (stereo not given) | 14% | 1% | 12% | i | -6% | i
CC(C)c1ccc2c(c1)NC(c1ccncc1)=NC(c1cccs1)=N2 | . | 16µM* | . | i | ? | i
O=C(CSc1nnc(N2CCCC2)n1-c1cccc(Cl)c1)N1CCN(c2ccccn2)CC1 | 11% | 21µM* | 5% | ? | ? | i
O=C(c1ccc2c(c1)[nH]c(=S)n1c3ccccc3nc21)N1CCN(c2ncccn2)CC1 | -13% | ? | -2% | i | 21µM* | i
COc1ccc(Cn2c(=O)[nH]c3cc(C(=O)NC4CCN(Cc5ccccc5)CC4)ccc32)cc1 | -17% | ? | -26% | i | ? | i
O=C(N/N=C/c1ccc[nH]1)c1ccc(O)cc1 | 17% | 7% | 11% | i | -3% | i
CN(Cc1ccccc1)C1CCN(Cc2ccccc2[N+](=O)[O-])CC1 | 0% | -24% | 2% | i | 12% | i
Cc1ccc(N2CCN(C(=O)C3CCC(=O)N(Cc4ccc(Cl)cc4)C3)CC2)c(C)c1 (stereo not given) | -8% | 18µM* | -13% | . | 18µM* | .
Cc1cc(Cl)cc2c1NC(=O)[C@]21[C@@H]2C(=O)N(Cc3ccccc3)C(=O)[C@@H]2[C@@H]2CCCN21 | -17% | ? | ? | i | -24% | i
CCN1CCN(Cc2ccc(NC(=O)c3cc(NC(=O)c4nccnc4N)cc(OC)c3)cc2C(F)(F)F)CC1 | -21% | ? | -5% | i | ? | i
CCC(C)NS(=O)(=O)c1ccc(S(=O)(=O)N2CC=C(c3ccc(F)cc3)CC2)cc1 (stereo not given) | -13% | 18µM* | -16% | ? | 16µM* | ?
CSc1ccccc1C(=O)Nc1ccccc1C(=O)NC(C)C | -1% | ? | -14% | i | 23µM* | i
O=C(C1CCCN(S(=O)(=O)c2cccc3nsnc23)C1)N1CCc2ccccc2C1 (stereo not given) | -2% | 23µM* | -11% | i | ? | i
N#CCC(=O)NCC1(c2ccccc2)CCCC1 | 8% | 13% | 5% | i | 9% | i
O=C1CC(c2ccccc2Cl)=NN(c2ncnc3ccccc23)C1=O | -9% | -25% | 0% | i | -24% | i
SMILES | HT1080NT lethal | TDP1 cell noCPT | HT1080 IDH1KD tx | KB-V1 cytotox | TDP1 cell CPT | KB-3-1 tox
CCOc1ccc(NC(=O)C2C(c3ccccc3)C2(Cl)Cl)cc1 (stereo not given) | -11% | 23µM* | -4% | i | ? | i
COc1cccc(CNC(=O)CN2C(=O)N(c3ccc(C)cc3C)S(=O)(=O)c3ccccc32)c1OC | . | 21µM* | . | i | ? | i
CC1CCCCC1NC(=O)CCn1ccc2cc(S(=O)(=O)N3CCCC3)ccc21 (stereo not given) | -1% | -23% | -12% | i | ? | i
Cc1ccc2ncnc(Oc3ncccc3NC(=O)C(C)(C)C)c2c1 | 1% | -9% | -5% | i | 1% | i
CN(c1ccccc1)S(=O)(=O)c1cc(C(=O)c2nccn2C)ccc1Cl | -6% | 16µM* | 6%[9.24 µM] | i | ? | i
CCc1nc2ccc(C(=O)N3CCCC(C(N)=O)C3)cn2c1N(C=O)CC (stereo not given) | 8% | 9% | 13% | i | 0% | i
COc1ccc(/[N+]([O-])=C/c2ccco2)cc1 | 8% | 16µM* | 7% | i | 15µM* | i
CC(C)c1ccc(NC(=O)c2ccc(F)c(S(=O)(=O)N3CCCC3)c2)cc1 | . | ? | . | . | 10µM* | .
COCCc1ccc(OC2(C)CCN(Cc3ccc(OC)c4ccccc34)C2)cc1 (stereo not given) | ? | 16µM* | ? | i | ? | i
CCOC(=O)C1=C(c2ccccc2)N=c2s/c(=C\c3cccc(O)c3)c(=O)n2C1c1cccs1 (stereo not given) | ? | 26µM* | ? | i | ? | i
CC(=NNc1nc2ccccc2s1)c1ncccn1 | ? | 0.021µM* | 1.2µM* | 1.3µM* | -76% | 2.3µM*
Oc1ccccc1-c1nc(N2CCCC2)c2ccccc2n1 | 12% | -29% | 13% | i | -13% | i
